# Out of some 48,000 compounds screened, about 13,000 (27%) showed an effect of 50% or more. The list shows a part of the results.
# System: Wolbachia pipientis
# Assay: Anti-Wolbachia Cell-Based Screen
# Format: functional
# Set-up: scale not given: in the data most compounds retested in dose-response had high values
# Conditions: 5 µM
row,SMILES,Percent Effect [%]
1,O=C(NCCNc1ncccn1)NCc1cccc(OC(F)F)c1,-1.067
2,C=Cn1ncc(CN2C[C@@H]3CCCN3C[C@@H]2CCSC)c1C,137.5
3,O=C(O)C(F)(F)F.O=C(O)C(F)(F)F.c1ccc(CN2CCCn3nnc(COc4ccccn4)c3C2)nc1,-12.56
4,O=c1[nH][nH]cc1-c1ccnc(NCCCN2CCOCC2)n1,116.9
5,CC(C)C(=O)N1CCC(C)(c2cc(O)[nH]n2)CC1,136.2
6,CC(C)NC(=O)[C@@H]1C[C@@H](N)CN1C(=O)c1cc2c([nH]c1=O)CCCC2,7.662
7,Cc1nc(NCCSc2cnn[nH]2)c2cccnc2n1,2.11
8,O=C(NCCOCC1CC1)Nc1ccc(F)cc1,-7.278
9,CCc1cc(NCCc2cnccn2)n2nc(C)c(C)c2n1,-4.525
10,N#CC(NC(=O)CCCOc1cccnc1)c1ccc(F)cc1F (stereo not given),86.86
11,O=C(NC1CC1)c1ccnc(N2CCOC(c3ccc(Cl)cc3)C2)c1 (stereo not given),-21.25
12,OC1(CN2CCCCC2)CCN(c2cccc(C(F)(F)F)n2)C1 (stereo not given),110.2
13,Cc1cnn(CC2CCN(CC(O)COc3ccccc3)CC2)c1 (stereo not given),7.728
14,COCCNC(=O)c1cc(COc2cncc(Cl)c2)on1,6.247
15,CC(C)n1cc(CN2CCCN(C(=O)c3ccnn3C)CC2)cn1,-7.528
16,CCOc1ccc(C#N)cc1NCC(=O)NC1(C#N)CCCC1,87.98
17,Cc1nccn1CCN(C)C(=O)c1cn(-c2ccccc2)nn1,107.7
18,O=C(O)C(=O)O.c1ccc2c(c1)SCCC2NCc1ccc(N2CCOCC2)cc1 (stereo not given),-0.4171
19,CC(=O)N1CCC(NC2(Cc3cc(CN(C)C)on3)COC2)CC1,-3.87
20,CCN1CCc2[nH]cnc2C12CCN(C(=O)CCCn1cncn1)CC2,0.07379
21,CNc1nc(C2CCCN2C(C)=O)nc2c1CN(CCO)CC2.O=CO (stereo not given),123.3
22,Cc1cc(C)nc(N2CCC(C(=O)Nc3ccc(C(C)C)cc3)CC2)n1,135.6
23,CC(C)[C@@H]1CN(C2CCN(Cc3ccccc3)CC2)C[C@H]1NS(C)(=O)=O,57.6
24,NCCc1nc(N(Cc2nccs2)C2CC2)c2ccccc2n1,3.563
25,COc1cc2nc3n(c(=O)c2cc1OC)CCN(C(=O)C1CC1)CC3,109.5

row,SMILES,Percent Effect [%]
1,CCCC(=O)NCCc1nc2cc(-c3ccc(OC)cc3)ncn2n1,102.6
2,CCN1CCN(CC(O)c2ccc(F)cc2)CC1 (stereo not given),5.506
3,CC(C)CN1C[C@H]2N(c3ncccn3)CCC[C@@]2(C(=O)NCC2CC2)C1,98.73
4,O=C(CCNC(=O)c1ccoc1)Nc1ccc(F)cc1F,-4.684
5,CCn1c(CC2CCN(C(=O)c3cc(C(C)C)n[nH]3)CC2)n[nH]c1=O,-9.861
6,c1csc(CN2C[C@H]3CCC[C@@]3(COCC3CCOCC3)C2)n1,5.846
7,CNc1ncc(C(=O)N2CCC(c3ccccc3C(=O)O)C2)cn1 (stereo not given),4.233
8,COCCn1cc(NC(=O)N(CCC(N)=O)Cc2ccccc2)cn1,-7.009
9,CC(Cn1cccn1)NS(=O)(=O)Cc1ccccc1 (stereo not given),-19.72
10,CN1CCN(CCCN(C)S(=O)(=O)CC2CCCCC2)CC1,-9.559
11,O=C(O)C(F)(F)F.O=C(O)C(F)(F)F.O=C(O)C(F)(F)F.c1cncc(C[C@H]2[C@H](N3CCOCC3)CCN2Cc2nccs2)c1,6.166
12,Cn1ccnc1CN1CCC2(CC(=O)N(c3ccc4c(c3)OCO4)C2)C1.O=C(O)C(F)(F)F (stereo not given),-22.94
13,CCC(SC)C(=O)N1CCC(n2ccnn2)CC1 (stereo not given),9.459
14,Cc1nnc2n1CCN(Cc1csc(-c3cnn(C)c3)n1)C2,-23.78
15,O=C(NCc1csc2ccccc12)NCC1(O)CCSC1 (stereo not given),-14.62
16,Cc1nc(NC(=O)NCc2cccnc2NCCN(C)C)sc1C,-3.378
17,Cc1nn(CCC(=O)NC(C(=O)O)c2c(C)n[nH]c2C)c(C)c1C (stereo not given),9.182
18,Cc1ccccc1C(CC(=O)NCc1nnc(N)s1)c1ccccc1 (stereo not given),1.078
19,CC1c2ncc(COCC3CCOCC3)n2CCN1S(C)(=O)=O (stereo not given),-5.189
20,Cc1cc(C)n(CC(=O)N(C)Cc2csc(-c3cccs3)n2)c(=O)n1,-2.174
21,Cc1nc(C2CCCN(C(=O)c3ccnc(N(C)C)c3)C2)no1 (stereo not given),127.7
22,COc1ccccc1C(NC(=O)C1CCCC1)c1noc(C)n1 (stereo not given),-4.234
23,Cn1cc(CN2CCCC(c3nccnc3-c3cccc(F)c3)C2)cn1 (stereo not given),135.8
24,COc1cc2cc(C(=O)NC(C)C(=O)O)n(C)c2c(OC)c1OC (stereo not given),0.3251
25,c1cnnc(N2CCCC2CNCc2cnc(N3CCCC3)nc2)c1 (stereo not given),-1.846

# Source: ChEMBL document CHEMBL3988442, “University of Dundee, Small-Polar-MMV Screening Library” (2021)
